# Hits are enriched below; roughly 3.5% of the tested compounds scored in any of these assays.
# FBW7 activator – human FBW7 E3 ligase activation, primary screen; normalized activity (activation), % at 26.1 µM; AID 1259310; 650,000 tested, 0.13% active; AlphaScreen FBW7–phospho-cyclin E peptide binding, activator screen; Q969H0; in the data active = normalized activity above about 1.9%;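 note: purified mutant Fbw7 with reduced substrate affinity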
# TEAD-YAP block – TEAD-YAP interaction inhibition; AID 1259422; inhibition, % at 9.12 µM; 640,000 tested, 1.4% active; HEK-TIYL cells, TEAD-Gal4/YAP UAS-luciferase luminescence; in the data active = inhibition above about 32%;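 note: 0% = median of test compound wells and 100% = reference inhibitor wells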
# MITF primary – human MITF inhibition, primary screen; O75030; AlphaScreen MITF homodimerization, bead proximity signal; inhibition, % at 2.6 µM; 650,000 tested, 0.91% active; AID 1259374; in the data active = inhibition above about 50%;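 note: 0% = vehicle wells with protein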
# GPR151 ag – human GPR151 activation; Q8TDV0; AID 1508602; PathHunter beta-arrestin GPR151 cells, luminescence; activation, % at 11.2 µM; 650,000 tested, 1% active; in the data active = activation above about 4.9%;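 note: 0% = median of compound wells and 100% = cells with positive control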
# GPR151 conf act – confirmation of human GPR151 activators. GPR151 PathHunter beta-arrestin cells, luminescence, 90 min; % of EA-reagent control over plate median. 6,700 tested, under 10 active. shares compounds with GPR151 ag. activation, % at 11.2 µM. AID 1508609;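 active = mean percent activation across replicates above the confirmation screen cutoff of 4.91%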
# GPR119 ag – GPR119 activation, counter-screen for GPR151 activators | GPR119 PathHunter beta-arrestin cells, luminescence, 90 min; 0 = compound-well median, 100 = enzyme-acceptor control | 6,700 tested, 0.3% active | shares compounds with GPR151 ag | activation, % at 11.2 µM;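 active = mean percent activation in the counterscreen above 29.09%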;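 note: counterscreen on off-target GPR119 to flag nonselective hits from the GPR151 activator screen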
# Target sequence (Q8TDV5 whole entry, looked up): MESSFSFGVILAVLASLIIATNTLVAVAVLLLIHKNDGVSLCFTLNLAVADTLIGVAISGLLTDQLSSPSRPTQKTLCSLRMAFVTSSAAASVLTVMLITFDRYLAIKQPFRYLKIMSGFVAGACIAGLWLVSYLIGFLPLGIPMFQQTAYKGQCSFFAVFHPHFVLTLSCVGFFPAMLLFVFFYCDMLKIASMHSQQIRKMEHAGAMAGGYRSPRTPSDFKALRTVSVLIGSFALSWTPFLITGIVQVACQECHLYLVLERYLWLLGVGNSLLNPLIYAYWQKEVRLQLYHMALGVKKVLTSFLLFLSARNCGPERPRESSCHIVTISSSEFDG
# * marks the source's active call; other numbers are inactive results; . = not tested or not shown.
SMILES,FBW7 activator,TEAD-YAP block,MITF primary,GPR151 ag,GPR151 conf act,GPR119 ag
C/C(=N\OCC(=O)Nc1sc2c(c1C#N)CCCC2)c1ccccc1,0,9,-5,1,.,.
O=C(O)C1CSC(c2ccsc2)N1 (configuration not stated),1,2,23,5.3*,0,-2
CCOC(=O)c1ccc(NC(=O)CN2C(=O)C3C4C=CC(C5CC45)C3C2=O)cc1 (configuration not stated),1,5,25,7.0*,1,4
O=C(O)CC1c2ccccc2CCN1S(=O)(=O)c1ccc(Cl)cc1 (configuration not stated),0,-1,9,6.0*,2,12
COc1ccc(Br)c(C(=O)N/C(=C\c2cccc([N+](=O)[O-])c2)C(=O)Nc2ccc(F)cc2)c1,0,-2,-4,2,.,.
O=C(CCc1ccccc1)Nc1nnc(-c2ccc(Cl)cc2Cl)s1,0,8,18,0,.,.
CNC(=O)C1=C(C)NC(=S)NC1c1ccccc1OC (configuration not stated),0,2,2,9.5*,-1,-13
c1ccc(CN2CCN(Cc3nnnn3Cc3cccs3)CC2)cc1,0,2,10,5.9*,0,-3
COc1ccc(CCNC(=O)c2cnc(Nc3nccc4ccccc34)s2)cc1,0,0,18,5.8*,0,-8
CC/C=C\C/C=C\C/C=C\CCCCCCCC(=O)OCC,.,.,-9,-2,.,.
CCNc1nc(OC(C(F)(F)F)C(F)(F)F)nc(N2CCCCC2)n1,0,3,-9,6.0*,2,13
CCOC(=O)N1CCC(N(CCN(C)C)C(=S)Nc2cc(C)cc(C)c2)CC1,0,-10,-2,7.7*,0,4
O=C1N[C@@H](Cc2c[nH]c3ccccc23)C(=O)N2CCN(C(=O)c3ccc(F)cc3)C[C@H]12,0,-2,16,6.4*,1,8
COc1ccc(N2C(=O)CC(NNC(N)=O)C2=O)cc1 (configuration not stated),1,7,7,0,.,.
CC1CCN(C(=O)c2cc(COc3ccc(F)cc3F)on2)CC1,0,-46,-16,1,.,.
CCOC(=O)c1c(N)c(C#N)cn1-c1ccccc1,0,-12,10,8.6*,-1,-10
Cc1c(C(=O)N(C)C)sc2c1c(=O)n(-c1ccc(Cl)cc1)c(=O)n2CC1OCCO1,0,4,11,6.0*,1,-4
O=C(Nc1ccc2ncsc2c1)c1ccc(F)cc1,1,-37,22,-5,.,.
CCN1CCN(C(C)C(=O)N2CCc3ccccc32)CC1 (configuration not stated),0,2,-1,1,.,.
CC(C)NC(=O)c1ccc2c(c1)NC(=O)c1ccccc1N2,0,2,-6,-1,.,.
O=C(Nc1nc2ccccc2n1CCOc1ccc(Br)cc1)c1cccs1,0,-6,-10,-1,.,.
Cc1cccc(C)c1NC(=O)C1CCCN(S(=O)(=O)c2cccc3cccnc23)C1 (configuration not stated),0,6,-2,0,.,.
CCOC(=O)c1c(NC(=O)Cc2ccc(Cl)cc2)sc(C(C)=O)c1C,0,-2,0,1,.,.
Cc1c(C(=O)Nc2ccccc2O)cccc1[N+](=O)[O-],0,-7,4,3,.,.
COc1cc(C=O)ccc1Oc1ncccc1[N+](=O)[O-],0,7,-3,8.0*,1,-5
COc1cc(/C=N/NC(=O)CCC(=O)N/N=C/c2ccc(O)c(OC)c2)ccc1O,0,9,-2,2,.,.
COC(=O)c1ccc(NS(=O)(=O)c2ccc(OC)cc2)cc1,0,-3,1,-1,.,.
CCOC(=O)C1=CN(C)C=C(C(=O)OCC)C1c1ccc(OC)c(OCc2ccccc2)c1,1,-4,-1,7.2*,0,0
Cc1nnc(CN(C)Cc2cn[nH]c2-c2ccc(C)c(C)c2)o1,0,-18,10,6.7*,0,6

# Screening data: PubChem, The Scripps Research Institute Molecular Screening Center
